# Experimental data reported in PubChem BioAssay (EPA / NIEHS).
# Several values for one entry are separate records, joined by “and”; a condition that tells them apart may be missing. Equal entries are not always repeated. Activity calls are given as the source filed them. The calls were made as follows: active = hit-call score of the fitted dose curve at least 0.9, where 1 is the maximum; inactive = score below 0.9.
# What was measured:
# [1] = read-out: TIMP metallopeptidase inhibitor 1 (TIMP1), TIMP1 (gene 7076); test: BSK_MyoF_TIMP1: BioMAP Diversity Plus: MyoF Assay for TIMP metallopeptidase inhibitor 1 (TIMP1) Biomarker Activity (AID 2284269); details: primary human lung fibroblasts
# Outline: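 Primary human lung fibroblasts, MyoF multiplex system; chemical exposure 24 h; TIMP-1 by ELISA; positive fitting direction vs DMSO control.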
# [2] = read-out: Matrix Metallopeptidase 1 (MMP1), MMP1 (gene 4312); test: BSK_BF4T_MMP1: BioMAP Diversity Plus: BF4T Assay for Matrix Metallopeptidase 1 (MMP1) Biomarker Activity (AID 2284270); details: primary human bronchial epithelial cells with fibroblasts
# Outline: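 Co-culture of human bronchial epithelial cells and dermal fibroblasts; MMP-1 levels measured by ELISA 24 hours after chemical dosing, relative to DMSO. Cytotoxicity checked in parallel cultures by SRB total-protein staining.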
# [3] = read-out: Matrix Metallopeptidase 3 (MMP3), MMP3 (gene 4314); test: BSK_BF4T_MMP3: BioMAP Diversity Plus: BF4T Assay for Matrix Metallopeptidase 3 (MMP3) Biomarker Activity (AID 2284271); details: primary human bronchial epithelial cells with fibroblasts
# Outline: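 Co-culture of human bronchial epithelial cells and dermal fibroblasts dosed 24 h; MMP-3 measured by ELISA, positive-direction fit versus DMSO. Cytotoxicity tracked by SRB total-protein staining (560 nm) in parallel cultures.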
# [4] = read-out: Tissue plasminogen activator (tPA), PLAT (gene 5327); test: BSK_BF4T_tPA: BioMAP Diversity Plus: BF4T Assay for Tissue plasminogen activator (tPA) Biomarker Activity (AID 2284272); details: primary human bronchial epithelial cells with fibroblasts
# Outline: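 tPA level quantified by ELISA at 24 h post-treatment in bronchial epithelial/dermal fibroblast co-cultures, gain of signal scored against DMSO baseline. Parallel cultures stained with 0.1% SRB (560 nm) to flag overt cytotoxicity.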
# [5] = read-out: Plasminogen Activator Inhibitor-1 (PAI1), SERPINE1 (gene 5054); test: BSK_BF4T_PAI1: BioMAP Diversity Plus: BF4T Assay for Plasminogen Activator Inhibitor-1 (PAI1) Biomarker Activity (AID 2284273); details: primary human bronchial epithelial cells with fibroblasts
# Outline: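 Co-culture of human bronchial epithelial cells and dermal fibroblasts exposed to compound for 24 h. PAI-1 measured by ELISA; activity fitted in positive direction versus DMSO. Parallel SRB staining assessed overt cytotoxicity.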
# [6] = BSK_BF4T_SRB: Viability Assessment in the BioMAP Diversity Plus: BF4T Assay (AID 2284274); details: primary human bronchial epithelial cells with fibroblasts
# Outline: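 Co-culture of human bronchial epithelial cells and dermal fibroblasts (BioMAP BF4T) exposed 24 h. Total protein by sulforhodamine B staining (0.1% SRB after 10% TCA fixation, 560 nm) in parallel cultures; fitted vs DMSO.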
# [7] = read-out: urokinase Plasminogen Activator (uPA), PLAU (gene 5328); test: BSK_BF4T_uPA: BioMAP Diversity Plus: BF4T Assay for urokinase Plasminogen Activator (uPA) Biomarker Activity (AID 2284275); details: primary human bronchial epithelial cells with fibroblasts
# Outline: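 Co-culture of human bronchial epithelial cells and dermal fibroblasts; uPA quantified by ELISA 24 hours after dosing, fitted relative to DMSO. Parallel SRB total-protein staining assessed overt cytotoxicity.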
# [8] = read-out: Matrix Metallopeptidase 9 (MMP9), MMP9 (gene 4318); test: BSK_BF4T_MMP9: BioMAP Diversity Plus: BF4T Assay for Matrix Metallopeptidase 9 (MMP9) Biomarker Activity (AID 2284276); details: primary human bronchial epithelial cells with fibroblasts
# Outline: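 Co-culture of human bronchial epithelial cells and dermal fibroblasts dosed for 24 h; MMP-9 quantified by ELISA and fitted upward versus DMSO. Cytotoxicity monitored in parallel cultures by SRB total-protein staining at the biomarker time point.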
# [9] = read-out: Interleukin-8 (IL8), CXCL8 (gene 3576); test: BSK_IMphg_IL8: BioMAP Diversity Plus: IMphg Assay for Interleukin-8 (IL8) Biomarker Activity (AID 2284277); details: primary human endothelial cells with macrophages
# Outline: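 Co-culture of human venular endothelial cells and macrophages exposed to chemicals for 24 h; IL-8 quantified by ELISA and compared against the DMSO baseline, with SRB total-protein staining in parallel cultures for cytotoxicity.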
# [10] = read-out: Intercellular Adhesion Molecule 1 (ICAM1), ICAM1 (gene 3383); test: BSK_BE3C_ICAM1: BioMAP Diversity Plus: BE3C Assay for Intercellular Adhesion Molecule 1 (ICAM1) Biomarker Activity (AID 2284278); details: primary human bronchial epithelial cells;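 also: cell-surface ICAM-1 protein level quantified by ELISA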
# Outline: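 Primary human bronchial epithelial cells were exposed to compound for 24 h, after which cell-surface ICAM-1 was quantified by ELISA. Activity was fitted in the gain-of-signal direction against DMSO as negative control and baseline.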
# [11] = read-out: Interleukin-8 (IL8), CXCL8 (gene 3576); test: BSK_BE3C_IL8: BioMAP Diversity Plus: BE3C Assay for Interleukin-8 (IL8) Biomarker Activity (AID 2284280); details: primary human bronchial epithelial cells
# Outline: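 IL-8 signal gain, normalised to DMSO vehicle, was scored after a 24 h chemical exposure of primary human bronchial epithelial cells, with detection by ELISA.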
# [12] = read-out: Epidermal growth factor receptor (EGFR), EGFR (gene 1956); test: BSK_BE3C_EGFR: BioMAP Diversity Plus: BE3C Assay for Epidermal growth factor receptor (EGFR) Biomarker Activity (AID 2284281); details: primary human bronchial epithelial cells
# Outline: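 Compound is added to human bronchial epithelial cells, cells incubate 24 h, then EGFR is detected by ELISA. Values reflect positive-direction fitting relative to DMSO.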
# [13] = read-out: Matrix Metallopeptidase 9 (MMP9), MMP9 (gene 4318); test: BSK_BE3C_MMP9: BioMAP Diversity Plus: BE3C Assay for Matrix Metallopeptidase 9 (MMP9) Biomarker Activity (AID 2284283); details: primary human bronchial epithelial cells
# Outline: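 Human primary bronchial epithelial cells exposed 24 h to compound. MMP9 quantified by ELISA. SRB total-protein staining of parallel cultures assesses cytotoxicity. Positive-direction fit relative to DMSO.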
# [14] = read-out: Plasminogen activator inhibitor-1 (PAI1), SERPINE1 (gene 5054); test: BSK_CASM3C_PAI1: BioMAP Diversity Plus: CASM3C Assay for Plasminogen activator inhibitor-1 (PAI1) Biomarker Activity (AID 2284284); details: primary human coronary artery smooth muscle cells;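 also: PAI-1 protein level measured by ELISA 24 h after dosing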
# [15] = read-out: Monocyte Chemoattractant Protein-1 (MCP1), CCL2 (gene 6347); test: BSK_hDFCGF_MCP1: BioMAP Diversity Plus: hDFCGF Assay for Monocyte Chemoattractant Protein-1 (MCP1) Biomarker Activity (AID 2284285); details: primary human foreskin fibroblasts
# Outline: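 Human foreskin fibroblasts (hDFCGF system) were exposed to compound and secreted MCP-1 was measured by ELISA after 24 hours. Activity was fitted relative to DMSO. Cytotoxicity was checked by SRB total-protein staining in parallel cultures.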
# [16] = read-out: Vascular cell adhesion molecule 1 (VCAM1), VCAM1 (gene 7412); test: BSK_IMphg_VCAM1: BioMAP Diversity Plus: IMphg Assay for Vascular cell adhesion molecule 1 (VCAM1) Biomarker Activity (AID 2284286); details: primary human endothelial cells with macrophages
# Outline: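 Human venular endothelial cells co-cultured with macrophages; VCAM-1 quantified by ELISA 24 h after dosing, fitted in the positive direction against DMSO. Cytotoxicity was checked in parallel cultures by SRB total-protein staining (0.1% SRB after 10% TCA fixation, 560 nm).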
# [17] = read-out: Intercellular Adhesion Molecule 1 (ICAM1), ICAM1 (gene 3383); test: BSK_hDFCGF_ICAM1: BioMAP Diversity Plus: hDFCGF Assay for Intercellular Adhesion Molecule 1 (ICAM1) Biomarker Activity (AID 2284287); details: primary human foreskin fibroblasts
# Outline: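 Primary human foreskin fibroblasts (hDFCGF system) dosed with chemical; ICAM-1 quantified by ELISA at 24 h relative to DMSO. Parallel SRB total-protein staining to assess overt cytotoxicity.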
# [18] = read-out: KRT18 (gene 3875); test: BSK_BE3C_Keratin818: BioMAP Diversity Plus: BE3C Assay for Keratin 818 Biomarker Activity (AID 2284282); details: primary human bronchial epithelial cells
# Outline: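 Human primary bronchial epithelial cells in the BE3C system were exposed to test chemical for 24 h, then Keratin 8/18 was quantified by ELISA. Activity was fitted in the positive direction against DMSO as negative control and baseline.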
# [19] = read-out: Interferon-inducible T-cell alpha chemoattractant (ITAC), CXCL11 (gene 6373); test: BSK_BE3C_ITAC: BioMAP Diversity Plus: BE3C Assay for Interferon-inducible T-cell alpha chemoattractant (ITAC) Biomarker Activity (AID 2284279); details: primary human bronchial epithelial cells
# Outline: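 Steps: dose human bronchial epithelial cells with chemical; incubate 24 h; measure I-TAC by ELISA; fit endpoint in positive direction against DMSO control. Cytotoxicity was checked in parallel cultures by SRB staining at harvest.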
Structure (SMILES),outcome [1],outcome [2],outcome [3],outcome [4],outcome [5],outcome [6],outcome [7],outcome [8],outcome [9],outcome [10],outcome [11],outcome [12],outcome [13],outcome [14],outcome [15],outcome [16],outcome [17],AC50 [9],outcome [18],outcome [19]
NCC(F)(F)C(F)(F)C(F)(F)C(F)(F)C(F)(F)C(F)(F)C(F)(F)C(F)(F)F,inactive,inactive,inactive,inactive,inactive,inactive,inactive,inactive,inactive,inactive,inactive,inactive,inactive,inactive,inactive,inactive,inactive,,,
O=C(O)C(F)(F)C(F)(F)C(F)(F)C(F)(F)C(F)(F)C(F)(F)C(F)F,inactive,inactive,inactive,inactive,inactive,inactive,inactive,inactive,,inactive,inactive,inactive,inactive,inactive,inactive,inactive,inactive,30 µM (active) and 21.7 µM (active) and 32.1 µM (active),inactive,
OCC(F)(F)C(F)(F)C(F)(F)C(F)(F)C(F)(F)C(F)(F)CO,inactive,inactive,inactive,inactive,inactive,inactive,inactive,inactive,inactive,inactive,inactive,inactive,inactive,inactive,inactive,inactive,inactive,,,
FC(F)(F)C(F)(F)C(F)(F)CC1CO1 (stereo not drawn),inactive,inactive,inactive,inactive,inactive,inactive,inactive,inactive,inactive,inactive,inactive,inactive,inactive,inactive,inactive,inactive,inactive,,inactive,
O=C(O)C(F)(F)C(F)(F)C(F)(F)C(=O)O,inactive,inactive,inactive,inactive,inactive,inactive,inactive,inactive,inactive,inactive,inactive,inactive,inactive,inactive,inactive,inactive,inactive,,,inactive
